# Measured values as given in PubChem BioAssay (NCATS).
# Inconclusive results are not listed. Calls of active or inactive are those of the source. Calls come from the whole dose curve; as a rule, active = well fitted inhibition curve with a large enough effect; inconclusive = small, poorly fitted or top-dose-only effect; inactive = no such curve, though single readings can be large or run the other way.
# Molecular target: Endonuclease 4 (Escherichia coli (strain K12)) (UniProt P0A6C1)
# Experiment: Counterscreen for APE1 Inhibitors: qHTS Validation Assay for Inhibitors of Endonuclease IV (AID 1708)
# Conditions: E. coli endonuclease IV, DNA cleavage fluorescence; series mostly up to 57.1 µM; activity change, negative = inhibition: at the top concentration
# From the text: Assay Provider: David M. Wilson, III, National Institute on Aging, NIH
# Screening Center PI: Austin, C.P.
# Screening Center: NIH Chemical Genomics Center [NCGC]
# Escherichia coli endonuclease IV (Endo IV) is the key member of the AP endonuclease superfamily that catalyzes the cleavage of damaged DNA backbone immediately 5' of an AP site. E. coli EndoIV has the same functional activities as human APE1 but has no sequence or structural homology to the human protein. Herein, we utilize E. coli EndoIV to counter screen compound libraries as part of a high-throughput campaign for APE1 inhibitor identification. A concentration-response screen of the LOPAC1280 collection was performed under experimental conditions identical to those used in the APE1 screen.
# Inhibition of APE1 activity was screened by utilizing double-stranded short substrate containing tetrahydrofuran (THF) abasic site labeled with rhodamine-type fluorophore (TAMRA) at the 5'-end and with non-fluorescent Black Hole Quencher-2 (BHQ-2) at the opposing 3'-end. An increase in the fluorescence intensity due to incision of the abasic site by APE1 was used to measure the enzyme activity.
# Buffer: 50 mM Tris-HCl (pH 7.5) containing 50mM NaCl, 2 mM MgCl2, 1 mM DTT and 0.01% Tween-20.
# Buffer in columns 3 and 4 as negative control (no enzyme).
# Substrate: 50 nM final concentration of TAMRA/BHQ-2 substrate dispensed throughout the plate.
# Enzyme: 2 nM E. coli EndoIV final concentration in columns 1, 2, 5-48. Column 1 is neutral (100% activity).
# Control: Pintool transfer of control inhibitor NSC-13755 to column 2 of all assay plates. Two-fold, 16 pt dilution in duplicate to produce final concentrations in the 5.75 uM - 0.175 nM range.
# Three uL of enzyme were dispensed to 1536-well Greiner black solid bottom plates. Compounds (23 nL) were transferred via Kalypsys pintool. The plates were incubated for 15 min at room temperature, and then 1 uL of substrate solution was added to start the reaction. The plates were immediately transferred into ViewLux High-throughput CCD imager (Perkin-Elmer) in order to measure the reaction progress in kinetic mode (three reads every 60 seconds) using 525 nm excitation and 598 nm emission fluorescence protocol. The fluorescence intensity difference between the third and the first time points was used to compute reaction progress.
# % is set by controls: 0 for no effect and ±100 for the full control effect; potency is the fitted concentration of half-maximal effect.
Structure (SMILES),"activity change, negative = inhibition",Potency
O=C1N=C(O)CN1/N=C/c1ccc(-c2ccc([N+](=O)[O-])cc2)o1,-6.99% (inactive),
CC1=C(CC(=O)O)c2cc(F)ccc2/C1=C\c1ccc(S(C)(=O)=O)cc1,-6.59% (inactive),
CC(C)(C)c1onc(OCP(=O)(O)O)c1CC(N)C(=O)O (centres undefined),0.562% (inactive),
CNCC(O)c1ccc(O)c(O)c1 (centres undefined),4.58% (inactive),
C=Cc1c(C)c2cc3[nH]c(cc4nc(cc5nc(cc1[nH]2)C(C)=C5CCC(=O)O)C(CCC(=O)O)=C4C)c(C)c3C=C,-8.76% (inactive),
CC(=O)OCC(=O)[C@@]1(O)CC[C@H]2[C@@H]3CCC4=CC(=O)CC[C@]4(C)[C@H]3C(=O)C[C@@]21C,-8.59% (inactive),
Nc1cc(=O)[nH]c(N)n1,-9.56% (inactive),
CNC(=O)Oc1ccc2c(c1)[C@]1(C)CCN(C)[C@@H]1N2C,-1.77% (inactive),
CC[C@H]1CN2CCc3cc(OC)c(OC)cc3[C@@H]2C[C@@H]1C[C@H]1NCCc2cc(OC)c(OC)cc21,-2.57% (inactive),
NC(N)=NCCC[C@H](N)C(=O)O,-7.47% (inactive),
NC(=O)c1ncn([C@@H]2O[C@H](CO)[C@@H](O)[C@H]2O)n1,-6.75% (inactive),
C#CCN(C)Cc1ccccc1,-5.3% (inactive),
CC(C)(C(=O)O)c1ccc(C(O)CCCN2CCC(C(O)(c3ccccc3)c3ccccc3)CC2)cc1 (centres undefined),-6.18% (inactive),
CC(CN1c2ccccc2Sc2ccccc21)N(C)C (centres undefined),-9.64% (inactive),
OCc1cc(C(O)CNCCCCCCOCCCCc2ccccc2)ccc1O (centres undefined),-9.08% (inactive),
CNCCC(Oc1ccc(C(F)(F)F)cc1)c1ccccc1 (centres undefined),-4.74% (inactive),
CC1=C(/C=C/C(C)=C/C=C/C(C)=C/C(=O)O)C(C)(C)CCC1,-8.84% (inactive),

Structure (SMILES),"activity change, negative = inhibition",Potency
CCN(CC)CCCC(C)Nc1c2ccc(Cl)cc2nc2ccc(OC)cc12 (centres undefined),,12.6 µM (active)
CC1=C(CC(=O)O)c2cc(F)ccc2/C1=C\c1ccc(S(C)=O)cc1 (centres undefined),-7.71% (inactive),
CN(C)CC[C@@H](c1ccc(Cl)cc1)c1ccccn1,-8.03% (inactive),
CC(C)NC[C@H](O)c1ccc(O)c(O)c1,,inactive
NC1CCN(c2cccc(Cl)n2)CC1,-10.1% (inactive),
C[C@H]1O[C@@H](n2cc(F)c(=O)[nH]c2=O)[C@H](O)[C@@H]1O,-13.1% (inactive),
CN(C)CCOC(C)(c1ccccc1)c1ccccn1 (centres undefined),-7.87% (inactive),
CCCn1cnc2c1c(=O)n(CCCCC(C)=O)c(=O)n2C,-0.562% (inactive),
CC(C)C(=O)c1c(C(C)C)nn2ccccc12,-10.2% (inactive),
CC(C(O)c1ccc(O)cc1)N1CCC(Cc2ccccc2)CC1 (centres undefined),-3.37% (inactive),
C[C@](N)(Cc1ccc(O)cc1)C(=O)O,-6.35% (inactive),
COc1ccc(Cl)cc1C(=O)NCCc1ccc(S(=O)(=O)NC(=O)NC2CCCCC2)cc1,-12.1% (inactive),
COC(=O)C1=C(C)NC(C)=C(C(=O)OC)C1c1ccccc1[N+](=O)[O-],-12% (inactive),
CCN(CC)CCOC(=O)C1(C2CCCCC2)CCCCC1,-8.76% (inactive),
N=c1c[n+](N2CCOCC2)[n-]o1,-9.24% (inactive),
CCCCCCCCCCCCCCCC(=O)NCCO,-8.19% (inactive),
CCN(CC)CCNC(=O)c1cc(Cl)c(N)cc1OC,-7.55% (inactive),
